# Experimental data: publication PMC5540273 (PLoS ONE, 2017)
# Columns and labels:
# Conditions in all cases: concentration: 1 μM, replicates: in singlicate; n = 1
# [1] = test system: QSK
# [2] = test system: RAF1
# [3] = test system: RET
# [4] = test system: RIOK1
# [5] = test system: RIOK2
# [6] = test system: RIOK3
# [7] = test system: RIPK1
# [8] = test system: RIPK2
# [9] = test system: RIPK4
# [10] = test system: RIPK5
# 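Note: KINOMEscan kinase panel screen.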
SMILES,%Inh [1] [%],%Inh [2] [%],%Inh [3] [%],%Inh [4] [%],%Inh [5] [%],%Inh [6] [%],%Inh [7] [%],%Inh [8] [%],%Inh [9] [%],%Inh [10] [%]
O=C(Nc1n[nH]c2nc(-c3nccs3)c(Br)cc12)C1CC1 [SB-742251],19,8,12,30,0,29,15,10,17,0
Cc1ccccc1-n1cnc2c(N)ncnc21 [SKF-97510],0,0,17,0,0,0,10,0,0,0
O=C1NC(=O)C(N2CCc3ccccc32)=C1c1ccccc1Cl [SB-373598],4,25,3,19,4,1,0,10,12,0
NC(=O)c1nnc2ccccc2c1N,22,19,8,64,44,57,0,0,45,0
COc1cc(Nc2nccc(N3CCC(NC(=O)Nc4cc(C)ccc4C)C3)n2)cc(OC)c1OC (centres unmarked) [GSK1379762],0,19,25,60,6,34,4,8,18,0
Cc1cccc(-c2nc(-c3ccc(S(C)(=O)=O)cc3)sc2-c2ccnc(NCCc3ccccc3)c2)c1,0,93.4,30,17,15,18,3,6,0,0
Cc1cccc(-c2nc(Nc3ccncc3)c3ccccc3n2)n1 [GW855857],0,39,9,0,0,35,4,71,0,0
Cl.c1ccc(-c2n[nH]cc2-c2ccnc(-c3ccc(CN4CCOCC4)cc3)c2)nc1 [GW776245],0,37,0,19,0,20,11,36,0,0
Fc1cc(Cl)ccc1Nc1ccnc2cc(I)ccc12 [GW551191],37,10,53,31,0,19,0,67,12,0
COC(=O)c1c(-c2ccccc2)c2cc(OC)ccc2c(=O)n1Cc1ccccc1,23,85,17,0,0,0,0,0,4,24
CC1=C(C(=O)Nc2cc3cn[nH]c3cc2F)C(c2ccc(C(F)(F)F)cc2)CC(=O)N1 (centres unmarked) [GSK429286],14,5,44,34,23,0,0,12,13,1
Clc1cc(Cl)cc(Nc2ccnc(Nc3cc(Cl)cc(Cl)c3)n2)c1 [GSK175726],0,17,10,34,91.7,35,0,41,10,6
Cn1ccc2ncnc(Oc3ccc(NC(=O)Nc4ccccc4)cc3)c21,0,0,17,19,12,29,5,26,0,0
Cc1cc(NCC(c2ccccc2)c2ccccc2)nc(NCc2ccc(C(F)(F)F)cc2)n1 [GW497681],0,18,0,22,0,9,0,9,0,0
Nc1ncnc2[nH]c(-c3ccccc3)nc12 [AH5015],0,42,0,0,4,0,16,6,17,8
CS(=O)(=O)c1ccc(-c2nc3n(c2-c2ccncc2)CCC3)cc1 [SKF-105942],0,16,0,0,0,0,0,0,100,2
CCCc1ccc(S(=O)(=O)NC2CCN(c3ccnc(Nc4ccc(F)cc4)n3)C2)cc1 (centres unmarked) [GSK1379715],0,15,16,3,0,0,0,0,10,0
